# Measurements taken from PubChem BioAssay AID2029 (NMMLSC, 2009).
# Among all 320,000 compounds or so, about 210 (0.066%) were called active. The sample holds actives, similar compounds and a random draw of the others, so the mix is not that of the screen.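 Rule for the calls: active = GFP response relative to DMSO above a set limit, near the screen mean plus 3 SD (cut at about 150% in these data); inconclusive = Fewer than 70 cells measured for a yeast strain; inactive = the rest.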
# Experiment: modulators of CIT2-GFP expression in yeast, primary screen, S. cerevisiae, GFP fusion, multiplex flow cytometry, MLPCN library (AID 2029);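 note: ratio of well median GFP fluorescence to mean of DMSO wells on the plate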
# Settings: S. cerevisiae CIT2-GFP strain, 3 h, at 10 µM, hits give high values, 100 means same as DMSO wells
row,Compound,GFP response vs DMSO
1,OCCN1CCOCCOCCN(CCO)CCN(CCO)CC1,90.9% (inactive)
2,O=C(COC(=O)c1cc(S(=O)(=O)N2CCOCC2)ccc1Cl)NCCc1ccccc1,98.2% (inactive)
3,O=C(NCC(=O)N1CCCCCCC1)c1ccccc1Cl,106% (inactive)
4,Cc1cccc(N(C)C(=O)c2cc(S(=O)(=O)N3CCCCC3)c[nH]2)c1,105% (inactive)
5,CCOC(=O)CSc1nc(N2CCOCC2)c2c(c1C#N)CC(C(C)C)OC2 (configuration not stated),104% (inactive)
6,CN(Cc1ccccc1)C(=O)C(=O)c1cn(CC(=O)N2CCCC2)c2ccccc12,154% (active)
7,O=C(NCc1cc(F)cc(C(F)(F)F)c1)C1CCC(=O)N(C2CCCC2)C1 (configuration not stated),98.4% (inactive)
8,COc1ccc(CN2CC[C@H]3C=CC[C@@H](C(=O)N4CCOCC4)[C@H]3C2=O)cc1OC,99.2% (inactive)
9,N#Cc1cccc(NC(=O)CN2CCCCCC2)c1,100% (inactive)
10,COCC(C)n1c(SCC(=O)NC2CCCCC2C)nc2ccccc2c1=O (configuration not stated),101% (inactive)
11,CC1CC1C(=O)OCC(=O)c1c(N)n(C)c(=O)n(C)c1=O (configuration not stated),97.2% (inactive)
12,Cn1ccc(NC(=O)Nc2ccc(Cl)cc2)n1,95.9% (inactive)
13,Cc1cc(C)cc(NC(=O)C2CCCN(S(=O)(=O)c3ccc4[nH]c(=O)ccc4c3)C2)c1 (configuration not stated),98.8% (inactive)
14,Cc1cc2cc3c(N)[nH]nc3nc2cc1C,113% (inactive)
15,Cc1c(C2=CCN(S(=O)(=O)c3ccc(Cl)cc3)CC2)c2ccccc2n1C,98.5% (inactive)
16,CCn1c(/C=C/Nc2ccccc2)[n+](CC)c2ccc(C(=O)OCC(F)(F)F)cc21,97.8% (inactive)
17,COc1ccccc1N(CC(=O)NC1CCCC1)C(=O)C1(C)CC(=O)N=C2C=CC(C)=CN21 (configuration not stated),104% (inactive)
18,NC(=O)c1ncc(C(F)(F)F)cc1Oc1ccc(F)cc1,99.4% (inactive)
19,CCn1c(SCC(=O)Nc2nc(C)cs2)nnc1C(C)NC(=O)c1ccccc1 (configuration not stated),101% (inactive)
20,Cc1ccccc1NC(=O)CSC(=O)c1ccccc1,102% (inactive)
21,O=S(=O)(c1ccc(Br)cc1)n1ccc2ccccc21,77.6% (inactive)
22,CCOCCc1nn2c(=O)cc(CSCC(=O)Nc3cccc(C)c3C)nc2s1,96.3% (inactive)
23,O=C(NC1CCN(C(=S)Nc2ccc(Cl)cc2)CC1)C1CCCCC1,97.3% (inactive)

row,Compound,GFP response vs DMSO
1,COc1cc(CO)c(C2(CO)CCCC2)cc1OC,94.8% (inactive)
2,NC(=O)NC(=O)C(OC(=O)CCNS(=O)(=O)c1ccccc1)c1ccccc1 (configuration not stated),115% (inactive)
3,CCOc1ccc(Nc2nc(Cc3nnc(SCC(=O)c4ccc(C)cc4)o3)cs2)cc1,89.8% (inactive)
4,CN(c1ccccc1)c1ccc(/C=c2\s/c(=C(/C#N)C(=O)C(C)(C)C)n(Cc3ccco3)c2=O)cc1,352% (active)
5,Oc1cccc2ccc(/C=C/c3ccc(Br)s3)nc12,98.5% (inactive)
6,CO[C@H]1[C@@H]2C=CO[C@@H](O[C@H]3O[C@@H](CO)[C@H](O)[C@@H](O)[C@@H]3O)[C@@H]2[C@@]2(CO)O[C@@H]12,109% (inactive)
7,CCCOc1ccc(C2NC(=O)NC(c3ccccc3)=C2C(C)=O)cc1OCC (configuration not stated),98.7% (inactive)
8,CCc1cccc2c3c([nH]c12)C(CC)(CC(=O)O)OCC3 (configuration not stated),83.9% (inactive)
9,CC(=O)N(CCCN(C)C)c1nc2ccc(C)cc2s1,111% (inactive)
10,COC(=O)COc1ccc2c(=O)c(Oc3ccccc3Br)coc2c1,100% (inactive)
11,COC(=O)C[n+]1cccc2ccccc21,175% (active)
12,Cc1ccc(CNC(=O)C(=O)c2cn(CC(=O)N3CCCC3)c3ccccc23)cc1,104% (inactive)
13,O=C(c1ccc2ccccc2n1)N1CCN(c2ccccc2Cl)CC1,94.9% (inactive)
14,O=C(c1ccc(F)cc1)c1cn(Cc2ccc(F)cc2)c2cc3c(cc2c1=O)OCCO3,97% (inactive)
15,O=C(Nc1ccc(-c2cscn2)cc1)C1CCCN(Cc2ccc(CO)o2)C1 (configuration not stated),97.5% (inactive)
16,CCN(CC(=O)Nc1cc(Cl)ccc1C)C(=O)Cn1c(=O)cnc2ccccc21,110% (inactive)
17,C/C=C/c1ccc(OCC(O)CN2CCCCCCC2)c(OC)c1 (configuration not stated),101% (inactive)
18,CSCCC(NS(=O)(=O)c1ccc(C)cc1)C(=O)N1CCCC1 (configuration not stated),90.1% (inactive)
19,O=C(c1ccco1)N1CCN(C(=O)C2CC(c3ccc(Cl)c(Cl)c3)=NO2)CC1 (configuration not stated),89% (inactive)
20,CC(=O)c1ccc(S(=O)(=O)NCc2nnnn2-c2ccccc2)cc1,108% (inactive)
21,Cc1cccc(NS(=O)(=O)c2ccc(C)c(C(=O)NCc3cccnc3)c2)c1,107% (inactive)
22,CN1CCN(C(=O)C(=O)c2cn(CC(=O)N3CCCC3)c3ccccc23)CC1,103% (inactive)
23,COc1cccc(-c2nc(CS(=O)(=O)CC(=O)NCCc3ccc(OC)c(OC)c3)c(C)o2)c1,102% (inactive)

row,Compound,GFP response vs DMSO
1,COCCCNS(=O)(=O)c1cccc(S(=O)(=O)c2cccc(S(=O)(=O)NCCCOC)c2)c1,115% (inactive)
2,COc1cc([N+](=O)[O-])cc([N+](=O)[O-])c1NC(=O)N1CCOCC1,110% (inactive)
3,CS(=O)(=O)N1CCN=C1SCc1ccc(F)cc1,102% (inactive)
4,Cc1cccc(CN2CCC(n3nccc3NC(=O)c3ccccc3C)CC2)n1,107% (inactive)
5,O=C(NC(=S)NC1CCS(=O)(=O)C1)c1cccc([N+](=O)[O-])c1 (configuration not stated),155% (active)
6,CC1Cc2ccccc2N1CC(=O)Nc1ccc2c(c1)OC(F)(F)O2 (configuration not stated),82.8% (inactive)
7,COCCNC(=O)CN(Cc1ccco1)C(=O)CCC(=O)Nc1nccs1,105% (inactive)
8,CCCCCC1CC(COc2ccccc2)OC1=O (configuration not stated),96.7% (inactive)
9,CC(C)(C)OC(=O)NCCCCCNC(=O)c1[nH]cnc1C(=O)Nc1nccs1,104% (inactive)
10,Cc1noc(C)c1CSc1nc2cc(S(=O)(=O)N3CCOCC3)ccc2o1,111% (inactive)
11,Nc1ccc(OCC(O)C[n+]2ccc(CCS(=O)(=O)[O-])cc2)cc1 (configuration not stated),90% (inactive)
12,Cc1ccc2nc(N(CCN(C)C)C(=O)C3=COCCO3)sc2c1,161% (active)
13,COc1ccc(/C=N/NC(=O)C(C)N(c2ccc(OC)cc2)S(C)(=O)=O)cc1 (configuration not stated),109% (inactive)
14,CC1(C)C2CC=C(/C=N/NC(=O)C3CC3)C1C2 (configuration not stated),91.7% (inactive)
15,CCCc1nn(C)c2c(=O)[nH]c(-c3cc(S(N)(=O)=O)ccc3OCC)nc12,96% (inactive)
16,C[n+]1ccc(/C=C/c2c[nH]c3ccccc23)cc1,274% (active)
17,NC(=S)Nc1c(Cl)cccc1Cl,104% (inactive)
18,CCC(=C/c1sc2ccc3ccccc3c2[n+]1C)/C=C1\Sc2ccc3ccccc3c2N1C,189% (active)
19,CCc1ccc2[nH]c(=O)c(Cc3ccccc3)c(O)c2c1,105% (inactive)
20,O=C1Nc2cc(Cl)c(Cl)cc2N(O)N1c1cc(Cl)cc(Cl)c1,97.6% (inactive)
21,Cc1ccc(C(=O)Nc2ccn(C)n2)cc1,109% (inactive)
22,CC(Oc1ccc(Cl)cc1)c1ccnn1S(C)(=O)=O (configuration not stated),88.9% (inactive)
23,Cc1ccc(S(=O)(=O)c2nnn3c2nc(N2CCN(c4ccccn4)CC2)c2ccccc23)cc1,94.5% (inactive)

row,Compound,GFP response vs DMSO
1,CN(C)CCN(C(=O)C1=COCCO1)c1nc2ccc(Cl)cc2s1,92.3% (inactive)
2,COc1ccc(C2(C)ON(c3ccccc3C(F)(F)F)C2=O)cc1 (configuration not stated),97% (inactive)
3,O=C(N/N=C1\CCSC1)c1cc(Cl)ccc1O,102% (inactive)
4,Cc1ccc(C)c(Cn2nnc3c(=O)[nH]c(C(=O)Nc4ccc(F)cc4)nc32)c1,99.3% (inactive)
5,O=C(CC1OC(=O)c2ccccc21)NC1CCCCC1 (configuration not stated),109% (inactive)
6,O=C(c1cc2ccccc2o1)N1CCN(Cc2ccccc2)CC1,94.7% (inactive)
7,CCC(C)(C)C1CCC(=NNC(=O)c2ccc(Br)o2)CC1 (configuration not stated),97.7% (inactive)
8,COc1ccc(/C=C(\C#N)c2c[nH]c3ccccc23)cc1,79.6% (inactive)
9,Cc1cc(C(=O)CC#N)c(C)n1-c1c(C)n(C)n(-c2ccccc2)c1=O,92.1% (inactive)
10,CCCCNC(=O)N(O)C1N(/N=C/c2ccc(N(C)C)cc2)C(=S)SC1(C)C (configuration not stated),105% (inactive)
11,COc1cc(OC)cc(-c2c(C#Cc3ccsc3)c3cc(-c4ccc(SC)cc4)ccc3n2C)c1,109% (inactive)
12,COc1ccccc1C(=O)NCCC(=O)NC1=NCCS1,105% (inactive)
13,CCc1nc2cccnc2n1-c1ccc(C(=O)O)cc1,102% (inactive)
14,O=C(CN1CCOCC1)N1CCCc2c1c(=O)oc1ccc(OCc3ccccc3)cc21,99% (inactive)
15,CCCCCc1nnc(NC(=O)c2ccc(=O)n(C)n2)s1,113% (inactive)
16,CCc1ccc(Oc2coc3cc(O)ccc3c2=O)cc1,94.9% (inactive)
17,Cc1ccc(NC(=O)C(CC(=O)O)C2CCCO2)c(C)c1 (configuration not stated),98.9% (inactive)
18,O=C(NNc1cc(Cl)ccc1Cl)c1cccnc1Cl,107% (inactive)
19,CC(C)Oc1ccc(CCc2n[nH]c(=S)n2Cc2ccccc2)cc1,98.5% (inactive)
20,CC1CCCCC1NC(=O)COc1ccc(C#N)cc1 (configuration not stated),100% (inactive)
21,O=C(COC(=O)Cn1cnc2ccccc2c1=O)NCC12CC3CC(CC(C3)C1)C2,101% (inactive)
22,COc1ccc(CCNC(=O)C(=O)Nc2ccc3nc4n(c(=O)c3c2)CCCCC4)cc1OC,96.1% (inactive)
23,CCOc1ccc(NS(=O)(=O)c2ccc(C)c(C(N)=O)c2)cc1,94% (inactive)
